The record followed here is PubChem BioAssay (NCATS).

“And” between values parts separate entries of the source, which are not always exact repeats. Identical values can stand only once. The source made the active and inactive calls. Unless noted, calls follow the shape of the full dose curve.

Assay [1] can be described thus: MultiTox-Fluor Cytotoxicity Assay - LYMP1-001 - Live Cells (AID 947; active = well fitted curve in the direction sought with a large enough effect; inconclusive = small, poorly fitted or top-dose-only effect, or another doubt; inactive = no such curve, though single readings can be large; an effect the other way counts as inactive or inconclusive; also: potency is read from the fitted curve at half-maximal effect).
The nature of assay [2]: MultiTox-Fluor Cytotoxicity Assay - LYMP1-002 - Dead Cells (AID 960; active = well fitted curve in the direction sought with a large enough effect; inconclusive = small, poorly fitted or top-dose-only effect, or another doubt; inactive = no such curve, though single readings can be large; an effect the other way counts as inactive or inconclusive; also: nearly all actives have a fitted effect of over 60% in size; also: potency is read from the fitted curve at half-maximal effect). In short, it runs like this: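 Dead-cell fluorescence (Ex/Em 485/520) after 16 h compound exposure at 37 C of LYMP1-002 lymphoblastoid cells in complete medium; AC50 by Hill equation, with data scaled between DMSO and 15 uM tetraoctylammonium bromide.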
Assay [3] addresses Estrogen receptor (Homo sapiens) (UniProt P03372). In words: qHTS assay for small molecule antagonists of estrogen receptor alpha signaling (AID 588513; active = well fitted curve in the direction sought with a large enough effect in the signal ratio, with a control signal flat, not every such curve was filed as active; inconclusive = small, poorly fitted or top-dose-only effect, or effect the other way, or a change in a side signal; inactive = no such curve, though single readings can be large or run the other way; the % refers to the signal ratio; also: potency is read from the fitted curve at half-maximal effect). In short, it runs like this: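 Fluorescence from CCF4 substrate after 2 h at room temperature gave reporter activity; cells had been exposed to compound and 0.5nM 17-beta-estradiol for 18 h at 37 C. Hill-equation fitting yielded IC50 and maximal response.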

Assay [4] shares this target. Kind of assay: qHTS assay for small molecule agonists of estrogen receptor alpha signaling (AID 588514).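 Also: 0% = vehicle only and 100% = reference agonist; nearly all actives have a fitted effect of over 70% in size.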 In short, it runs like this:
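EC50 and efficacy came from Hill fits of beta-lactamase reporter signal (CCF4 dye, 2 h at room temperature) scaled between DMSO and 20 nM 17-beta-estradiol. Agonist mode: HEK293 ER-alpha-UAS-bla cells in charcoal/dextran-stripped serum medium, 18 h compound exposure at 37 C.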

The target of assay [5] is Glucocorticoid receptor (Homo sapiens) (UniProt P04150). In words: qHTS assay for small molecule agonists of glucocorticoid receptor signaling (AID 588532; active = well fitted curve in the direction sought with a large enough effect in the signal ratio, with a control signal flat; inconclusive = small, poorly fitted or top-dose-only effect, or a change in a side signal; inactive = no such curve, though single readings can be large or run the other way; the % refers to the signal ratio;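 also: 100% = dexamethasone at 0.1 µM and 0% = DMSO only wells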). The settings on record: HeLa MMTV-bla, beta-lactamase ratio, agonist, 18 h; stronger effect = higher value; percent of dexamethasone control, DMSO zero. In short, it runs like this:
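Agonist-mode qHTS: GRE-driven beta-lactamase in HeLa cells exposed 18 h to titrated compounds (up to 92 uM), then CCF4 ratio read after 2 h at RT; Hill-fitted EC50, efficacy relative to 0.1 uM dexamethasone.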
A general note: Quantitative high-throughput screening tests each substance at several concentrations.

Assay [6] has as its target Peroxisome proliferator-activated receptor gamma (Homo sapiens) (UniProt P37231). In words: qHTS assay for small molecule agonists of peroxisome proliferator-activated receptor gamma signaling (AID 588536; active = well fitted curve in the direction sought with a large enough effect in the signal ratio, with a control signal flat, not every such curve was filed as active; inconclusive = small, poorly fitted or top-dose-only effect, or effect the other way, or a change in a side signal; inactive = no such curve, though single readings can be large or run the other way; the % refers to the signal ratio;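 also: 0% = DMSO basal wells and 100% = rosiglitazone at 2 µM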). In short, it runs like this: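 Cells were plated and held 6–6.5 h at 37 C, then compounds were added as a titration series. After a further 16 h, CCF4 dye was loaded for 2 h at room temperature and emission at 460/530 nm recorded.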

Assay [7] has as its target Vitamin D3 receptor (Homo sapiens) (UniProt P11473). Kind of assay: qHTS assay for small molecule antagonists of vitamin D receptor signaling (AID 588541).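 Also: receptor activated by calcitriol during compound treatment; series mostly up to about 77 µM; % is scaled to controls: 0 for no effect and ±100 for the full control effect.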 In short, it runs like this:
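Antagonist-mode beta-lactamase reporter assay: HEK293T VDR-UAS-bla cells were exposed to titrated compound alongside 1-alpha,25-dihydroxyvitamin D3 at 3 nM final for 16 h. Values were normalized to the 50 nM agonist control and DMSO basal, with IC50 and efficacy from Hill equation fits.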

Assay [8] shares this target. In words: qHTS assay for small molecule agonists of vitamin D receptor signaling (AID 588543).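 Also: 0% = DMSO basal and 100% = reference agonist control.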 In short, it runs like this:
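Reporter cells (HEK293T, VDR-UAS-bla) were seeded in medium with 2% charcoal-stripped serum and incubated 5 h, then compounds in concentration series were added for 16 h at 37 °C. Stimulation was scaled between DMSO basal and 50 nM 1α,25-dihydroxyvitamin D3.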

The nature of assay [9]: qHTS assay for small molecule agonists of retinoid X receptor alpha signaling (AID 588544).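 As to activation: 0% = DMSO basal wells and 100% = reference agonist.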 The settings on record: HEK293T RXRa-UAS-bla, beta-lactamase reporter, 18 h; 530 nm emission.
Assay [10] deals with Retinoic acid receptor RXR-alpha (Homo sapiens) (UniProt P19793). The description is as above.
Assay [11] concerns the target Thyroid hormone receptor beta (Homo sapiens) (UniProt P10828). In words: qHTS assay for small molecule antagonists of thyroid hormone receptor beta signaling (AID 588547; active = well fitted inhibition curve with a large enough effect in the signal ratio, with a control signal flat, not every such curve was filed as active; inconclusive = small, poorly fitted or top-dose-only effect, or effect the other way, or a change in a side signal; the % refers to the signal ratio;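 also: cells stimulated with 0.4 nM T3 agonist during compound exposure; series mostly up to about 77 µM; % is scaled to controls: 0 for no effect and ±100 for the full control effect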). The settings on record: TR-UAS-bla HEK293, beta-lactamase ratio, antagonist mode, 18 h. In short, it runs like this:
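Inhibition of T3-driven (0.4nM final) beta-lactamase reporter activity was measured over 0.59 nM to 92 uM compound after 18 h at 37 C. The cells were GripTite HEK293 TR-UAS-bla in charcoal/dextran-stripped serum, with CCF4 ratio read-out and IC50 from Hill fits.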

For assay [12], the target named is Voltage-gated inwardly rectifying potassium channel KCNH2 (Homo sapiens) (UniProt Q12809). In words: qHTS Assay for Small Molecule Inhibitors of the Human hERG Channel Activity (AID 588834; active = well fitted curve in the direction sought with a large enough effect; inconclusive = small, poorly fitted or top-dose-only effect, or another doubt; inactive = no such curve, though single readings can be large; an effect the other way counts as inactive or inconclusive;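 also: top concentration of the series differs between compounds; % is scaled to controls: 0 for no effect and ±100 for the full control effect; lower thallium flux fluorescence means stronger hERG block; nearly all actives have a fitted effect of over 50% in size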). In short, it runs like this: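 Step 1: BacMam hERG transduction of U2OS, 4 hrs RT. Step 2: overnight 37 °C, plate 2000 cells/well, 4 hr. Step 3: FluxOR load, compound 10 min, stimulate, read fluorescence.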

Assay [13] in a line: qHTS assay for small molecule activators of the p53 signaling pathway (AID 651743; active = well fitted activation curve with a large enough effect in the signal ratio, not every such curve was filed as active; inconclusive = small, poorly fitted or top-dose-only effect, or a change in a side signal; the % refers to the signal ratio; also: series mostly up to about 92 µM; % of control where 0% means no effect). Conditions: HCT-116 p53RE-bla, beta-lactamase FRET ratio, 16 h; activation: stronger effect = higher value. In short, it runs like this: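 After 16 hours compound treatment at 37 C, HCT-116 cells stably expressing p53RE-driven beta-lactamase were loaded with LiveBLAzer B/G FRET substrate for 2 hours at room temperature. Fluorescence intensity served as the p53 activation read-out.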

A short description of assay [14]: qHTS assay for small molecule disruptors of the mitochondrial membrane potential - 1 hr assay (AID 651754). Also: % is scaled to controls: 0 for no effect and ±100 for the full control effect; nearly all actives have a fitted effect of over 35% in size. In short, it runs like this:
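Mitochondrial potential in living HepG2 cells after 1 hr compound treatment at 37C was read with Mito-MPS dye added for a further 30 min. Red aggregate and green monomer fluorescence were measured; loss of potential leaves dye as cytoplasmic monomers.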

The target in assay [15] is Tumor necrosis factor (Homo sapiens) (UniProt P01375). Kind of assay: qHTS assay to identify small molecules that stimulate Tumor Necrosis Factor-alpha (TNF-alpha) secretion (AID 651757; active = well fitted curve in the direction sought with a large enough effect in the signal ratio; inconclusive = small, poorly fitted or top-dose-only effect, or a change in a side signal; inactive = no such curve, though single readings can be large or run the other way; the % refers to the signal ratio; also: 0% is about no effect). Summed up:
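Secreted TNF-alpha quantified by TR-FRET sandwich of two labeled anti-TNF-alpha antibodies, incubated 3 hr at room temperature. Preceded by 17 hr, 37 C compound treatment of THP-1 cells at 3000 cells/well.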

A short description of assay [16]: qHTS assay for environmental chemicals that activate the Aryl hydrocarbon Receptor (AhR) signaling pathway (AID 651777; active = well fitted curve in the direction sought with a large enough effect; inconclusive = small, poorly fitted or top-dose-only effect, or another doubt; inactive = no such curve, though single readings can be large; an effect the other way counts as inactive or inconclusive; also: % of control where 0% means no effect; nearly all actives have a fitted effect of over 15% in size). The settings on record: 1A2-DRE human hepatoma cells, luciferase, 24 h; activation: stronger effect = higher value. In short, it runs like this: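 Stable CYP1A2 promoter/DRE-luciferase human hepatoma line treated 24 hr; One-Glo luminescence, 30 min RT.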

A short description of assay [17]: qHTS assay for small molecule agonists of the antioxidant response element (ARE) signaling pathway measured by Nrf2-dependant transcriptional activity (AID 720636; active = well fitted curve in the direction sought with a large enough effect in the repeat runs; inconclusive = weak or mixed curves; inactive = no such curve, though single readings can be large; an effect the other way counts as inactive or inconclusive; also: potency is read from the fitted curve at half-maximal effect;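 as to activation: HepG2 cells with an ARE-driven luciferase reporter; % of control where 0% means no effect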). Summed up:
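Reporter gene assay, HepG2 ARE-luc: 16 hr compound, 37 C, 5% CO2; read-out luciferase luminescence.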

Assay [18] is described as follows: qHTS assay for small molecule antagonists of the retinoid-related orphan receptor gamma (ROR-gamma) signaling pathway - cell viability counter screen (AID 720652; active = well fitted curve in the direction sought with a large enough effect in the repeat runs; inconclusive = weak or mixed curves; inactive = no such curve, though single readings can be large; an effect the other way counts as inactive or inconclusive;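 also: series mostly up to about 92 µM; compound exposure lasted 16 hr before ATP read; % is scaled to controls: 0 for no effect and ±100 for the full control effect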). Summed up: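 Cytotoxicity counter screen: intracellular ATP (CellTiter-Glo luminescence) measured in the doxycycline-induced CHO RORE-luciferase reporter line after 16 hr compound exposure at 37 C, 5% CO2.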

Assay [19] concerns the target Nuclear receptor subfamily 1 group I member 2 (Rattus norvegicus) (UniProt Q9R1A7). In words: qHTS assay for small molecule activators of the rat pregnane X receptor (rPXR) signaling pathway (AID 651751; call rule not given here; also: 0% is about no effect). Conditions: rPXR reporter cells, luciferase (One-Glo), 24 h.
Assay [20] can be described thus: qHTS assay for small molecule activators of the human pregnane X receptor (PXR) signaling pathway (AID 720659; call rule not given here; also: 0% is about no effect).

Chain of Estrogen receptor (Homo sapiens) (P03372 whole entry, looked up): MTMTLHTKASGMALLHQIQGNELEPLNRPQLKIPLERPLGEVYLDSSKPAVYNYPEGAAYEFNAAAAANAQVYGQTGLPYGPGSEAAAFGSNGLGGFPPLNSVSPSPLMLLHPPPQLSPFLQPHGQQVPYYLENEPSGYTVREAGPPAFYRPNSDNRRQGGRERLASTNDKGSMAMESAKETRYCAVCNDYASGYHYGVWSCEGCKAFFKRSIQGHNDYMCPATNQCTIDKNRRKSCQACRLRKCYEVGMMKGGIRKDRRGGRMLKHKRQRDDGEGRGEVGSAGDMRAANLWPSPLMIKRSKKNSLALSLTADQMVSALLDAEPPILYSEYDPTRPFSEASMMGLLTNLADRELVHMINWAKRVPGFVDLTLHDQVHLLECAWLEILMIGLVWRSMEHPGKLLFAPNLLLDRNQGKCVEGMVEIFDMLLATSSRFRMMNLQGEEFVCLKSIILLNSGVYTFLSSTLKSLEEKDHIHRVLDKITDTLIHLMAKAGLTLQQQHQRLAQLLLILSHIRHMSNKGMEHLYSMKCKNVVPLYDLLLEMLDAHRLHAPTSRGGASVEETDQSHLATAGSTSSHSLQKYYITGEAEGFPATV
Chain of Thyroid hormone receptor beta (Homo sapiens) (P10828 whole entry, looked up): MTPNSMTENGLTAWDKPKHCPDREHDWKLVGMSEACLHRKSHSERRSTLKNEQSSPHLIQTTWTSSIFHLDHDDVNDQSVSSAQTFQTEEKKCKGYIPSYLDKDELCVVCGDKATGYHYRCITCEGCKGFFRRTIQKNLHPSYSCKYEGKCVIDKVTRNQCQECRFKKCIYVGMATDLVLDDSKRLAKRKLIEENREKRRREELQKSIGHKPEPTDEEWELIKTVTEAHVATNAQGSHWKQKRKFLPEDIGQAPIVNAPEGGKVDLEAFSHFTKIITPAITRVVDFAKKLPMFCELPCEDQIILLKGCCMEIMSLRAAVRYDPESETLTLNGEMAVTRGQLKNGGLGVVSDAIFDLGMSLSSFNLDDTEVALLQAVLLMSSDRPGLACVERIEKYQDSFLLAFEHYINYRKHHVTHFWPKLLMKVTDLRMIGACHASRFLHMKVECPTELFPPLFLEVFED
Chain of Glucocorticoid receptor (Homo sapiens) (P04150 whole entry, looked up): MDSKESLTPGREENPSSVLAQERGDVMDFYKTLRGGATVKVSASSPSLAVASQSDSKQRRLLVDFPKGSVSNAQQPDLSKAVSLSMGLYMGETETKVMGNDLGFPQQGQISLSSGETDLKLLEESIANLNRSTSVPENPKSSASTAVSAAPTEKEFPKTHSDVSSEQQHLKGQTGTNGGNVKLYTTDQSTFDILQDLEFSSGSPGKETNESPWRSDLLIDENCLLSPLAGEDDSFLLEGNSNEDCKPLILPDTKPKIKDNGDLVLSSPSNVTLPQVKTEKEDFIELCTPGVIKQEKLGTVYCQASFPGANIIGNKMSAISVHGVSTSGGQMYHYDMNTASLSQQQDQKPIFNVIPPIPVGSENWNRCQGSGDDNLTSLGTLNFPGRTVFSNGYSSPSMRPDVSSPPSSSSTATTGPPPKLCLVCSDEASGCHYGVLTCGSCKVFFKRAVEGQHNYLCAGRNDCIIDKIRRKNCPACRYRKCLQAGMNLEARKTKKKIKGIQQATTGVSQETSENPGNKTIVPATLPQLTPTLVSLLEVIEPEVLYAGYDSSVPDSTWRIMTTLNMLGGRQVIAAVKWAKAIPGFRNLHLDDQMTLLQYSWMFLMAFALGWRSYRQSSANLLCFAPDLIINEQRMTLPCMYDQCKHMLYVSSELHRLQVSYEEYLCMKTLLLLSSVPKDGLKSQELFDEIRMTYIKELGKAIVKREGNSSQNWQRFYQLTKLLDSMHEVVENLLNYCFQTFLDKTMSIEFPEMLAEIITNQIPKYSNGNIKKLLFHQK
Chain of Peroxisome proliferator-activated receptor gamma (Homo sapiens) (P37231 whole entry, looked up): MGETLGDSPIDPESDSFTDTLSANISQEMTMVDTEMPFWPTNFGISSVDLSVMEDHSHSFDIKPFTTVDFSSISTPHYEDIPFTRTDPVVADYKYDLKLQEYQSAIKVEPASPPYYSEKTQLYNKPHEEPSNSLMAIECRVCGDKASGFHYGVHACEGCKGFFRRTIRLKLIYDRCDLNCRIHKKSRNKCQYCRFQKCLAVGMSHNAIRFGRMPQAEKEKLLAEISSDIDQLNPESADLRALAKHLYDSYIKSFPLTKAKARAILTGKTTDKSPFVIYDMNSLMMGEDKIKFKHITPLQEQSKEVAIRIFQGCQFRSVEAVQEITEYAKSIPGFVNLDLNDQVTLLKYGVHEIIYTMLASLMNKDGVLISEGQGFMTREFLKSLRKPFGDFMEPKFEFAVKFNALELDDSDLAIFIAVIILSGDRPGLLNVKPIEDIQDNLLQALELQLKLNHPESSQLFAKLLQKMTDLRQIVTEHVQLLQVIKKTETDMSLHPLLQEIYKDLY
Chain of Vitamin D3 receptor (Homo sapiens) (P11473 whole entry, looked up): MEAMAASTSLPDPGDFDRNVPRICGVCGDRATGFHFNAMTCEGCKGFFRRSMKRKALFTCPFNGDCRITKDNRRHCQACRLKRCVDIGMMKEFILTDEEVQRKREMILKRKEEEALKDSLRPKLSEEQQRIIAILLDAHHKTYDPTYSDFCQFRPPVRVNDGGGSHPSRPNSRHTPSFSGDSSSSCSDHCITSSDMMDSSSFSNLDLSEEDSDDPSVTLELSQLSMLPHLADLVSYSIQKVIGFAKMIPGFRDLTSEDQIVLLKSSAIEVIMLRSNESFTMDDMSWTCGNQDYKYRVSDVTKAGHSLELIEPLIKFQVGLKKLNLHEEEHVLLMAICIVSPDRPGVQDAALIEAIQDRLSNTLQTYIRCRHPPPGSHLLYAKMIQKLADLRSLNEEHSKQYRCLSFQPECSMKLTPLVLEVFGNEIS
Chain of Tumor necrosis factor (Homo sapiens) (P01375 whole entry, looked up): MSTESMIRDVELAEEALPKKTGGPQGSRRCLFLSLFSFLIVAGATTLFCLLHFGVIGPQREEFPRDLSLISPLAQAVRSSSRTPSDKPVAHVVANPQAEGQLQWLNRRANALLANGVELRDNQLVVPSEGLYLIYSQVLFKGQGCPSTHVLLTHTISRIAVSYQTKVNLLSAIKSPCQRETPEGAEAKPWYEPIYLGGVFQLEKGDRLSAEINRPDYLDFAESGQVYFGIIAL
Chain of Voltage-gated inwardly rectifying potassium channel KCNH2 (Homo sapiens) (Q12809 whole entry, looked up): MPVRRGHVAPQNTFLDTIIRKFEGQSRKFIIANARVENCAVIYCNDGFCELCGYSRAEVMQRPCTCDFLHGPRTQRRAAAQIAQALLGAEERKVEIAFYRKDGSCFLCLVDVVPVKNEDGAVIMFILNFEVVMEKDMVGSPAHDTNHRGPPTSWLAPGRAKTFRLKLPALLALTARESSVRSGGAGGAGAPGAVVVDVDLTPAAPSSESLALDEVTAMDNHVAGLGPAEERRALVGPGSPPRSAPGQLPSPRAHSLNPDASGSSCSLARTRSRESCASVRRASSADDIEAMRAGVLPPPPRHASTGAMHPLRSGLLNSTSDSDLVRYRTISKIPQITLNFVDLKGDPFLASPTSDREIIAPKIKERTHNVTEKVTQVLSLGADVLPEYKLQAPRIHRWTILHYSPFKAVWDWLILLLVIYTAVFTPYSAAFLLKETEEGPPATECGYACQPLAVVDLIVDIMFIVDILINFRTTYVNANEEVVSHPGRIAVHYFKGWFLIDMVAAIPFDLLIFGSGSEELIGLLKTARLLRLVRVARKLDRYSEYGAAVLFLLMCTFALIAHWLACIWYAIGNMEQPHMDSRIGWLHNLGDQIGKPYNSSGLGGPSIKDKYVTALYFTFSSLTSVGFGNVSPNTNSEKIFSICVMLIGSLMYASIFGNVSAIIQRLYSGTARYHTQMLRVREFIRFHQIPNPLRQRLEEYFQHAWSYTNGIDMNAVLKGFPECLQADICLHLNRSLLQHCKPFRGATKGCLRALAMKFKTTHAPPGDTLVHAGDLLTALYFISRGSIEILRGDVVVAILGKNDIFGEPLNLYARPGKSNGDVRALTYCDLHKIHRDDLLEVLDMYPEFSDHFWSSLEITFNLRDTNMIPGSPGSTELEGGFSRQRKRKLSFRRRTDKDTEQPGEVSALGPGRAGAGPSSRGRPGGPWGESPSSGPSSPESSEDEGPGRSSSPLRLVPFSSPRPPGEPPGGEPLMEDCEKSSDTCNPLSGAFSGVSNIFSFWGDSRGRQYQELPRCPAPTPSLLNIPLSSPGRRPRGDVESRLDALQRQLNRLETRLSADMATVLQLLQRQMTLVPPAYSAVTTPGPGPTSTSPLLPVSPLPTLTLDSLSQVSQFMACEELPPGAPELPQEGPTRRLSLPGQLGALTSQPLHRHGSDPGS
Chain of Nuclear receptor subfamily 1 group I member 2 (Rattus norvegicus) (Q9R1A7 whole entry, looked up): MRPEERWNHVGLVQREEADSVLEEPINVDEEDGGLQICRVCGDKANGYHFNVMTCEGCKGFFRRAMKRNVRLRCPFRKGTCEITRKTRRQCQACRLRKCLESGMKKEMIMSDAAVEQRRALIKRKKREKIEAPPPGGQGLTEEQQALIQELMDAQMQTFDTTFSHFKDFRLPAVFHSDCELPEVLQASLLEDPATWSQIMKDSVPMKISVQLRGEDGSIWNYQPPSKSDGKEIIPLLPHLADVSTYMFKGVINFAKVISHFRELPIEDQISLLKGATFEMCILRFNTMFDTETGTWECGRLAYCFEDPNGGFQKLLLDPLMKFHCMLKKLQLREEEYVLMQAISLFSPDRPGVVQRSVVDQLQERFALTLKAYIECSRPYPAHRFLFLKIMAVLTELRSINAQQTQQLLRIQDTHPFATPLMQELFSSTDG

As to `O=C(O)CC(C(=O)O)C(CC(=O)O)C(=O)O` (stereo not given), the Potency entry in assay [1], in [2], in [3], in [4], in assay [12] and in assay [14] was “inactive” each time. The Potency entry in assay [17] and in assay [18] was “inactive” in each case. In addition, the activation in assay [5] was -3.1% (inactive) and -3.88% (inactive); in assay [13], -3.49% (inactive) and -0.408% (inactive); in [16], -0.527% (inactive) and 0.126% (inactive). For the same compound, the compound was called inactive in [6], in assay [7], in assay [8], in assay [10], in assay [15] and in assay [20]. For the same compound, the max response in assay [9] was 3.34% and -3.12%; in assay [19] it was -5.76% (inactive) and 4.78% (inactive). The activity change % (negative = inhibition) in [11] is -3.7% (inactive) and -9.45% (inactive).
For `C=CCOC(=O)c1ccccc1C(=O)OCC=C`, the Potency result in assay [1], in [3], in assay [4], in [12], in assay [14] and in assay [17] was “inactive” throughout. In assay [18], the Potency entry is “inactive”. Also, the outcome in assay [6], in [10], in [15] and in [20] was inactive. Further, the max response in assay [9] was -9.89% and -14.8%; in assay [19], -2.3% (inactive) and 1.03% (inactive). In addition, in [11], the activity change % (negative = inhibition) was -9.14% (inactive) and 1.91% (inactive). Further, the activation in [13] is -0.242% (inactive) and -1.19% (inactive); in [16] it was -0.581% (inactive) and 2.86% (inactive).
With `C=CC(=O)OCCOCCOCCOCCOC(=O)C=C`, the Potency in assay [1] is 31.6 µM (active) and 39.8 µM (active); in [2] it was 20 µM (active) and 25.1 µM (active); in assay [3], 39.8 µM [inconclusive] (active); in [17], 66.8 µM (active). Also, the activation is -5.18% (inactive) in assay [5]; 28.9% (inactive) and 15.6% (inactive) in [13]; 1.73% (inactive) and 5.16% (inactive) in assay [16]. Further, the outcome in assay [8], in assay [15] and in assay [20] was inactive. Further, the Potency result in assay [12], in [14] and in assay [18] was “inactive” in each case.
In the case of `C/C=C\c1ccc(OC)cc1`, the Potency result in assay [1], in assay [2], in assay [12], in [17] and in assay [18] was “inactive” in each case. For the same compound, the result in assay [6], in assay [10], in assay [15] and in assay [20] was inactive. The figures for the max response in [9] and in assay [19] were -9.52% and 5.64% (inactive), respectively. In addition, the activity change % (negative = inhibition) in assay [11] is 20.9% (inactive). Besides, in assay [16], the activation was -0.657% (inactive).
For `CCCCCCCCCCCCCCC1CO1` (stereo not given), the Potency entry in assay [1], in assay [3], in assay [4], in assay [12], in [17] and in [18] was “inactive” each time. For the same compound, the activation in [5] was 1.74% (inactive) and -2.57% (inactive); in assay [13], 0.526% (inactive) and -2.5% (inactive); in assay [16], 0.108% (inactive) and 0.658% (inactive). For the same compound, the call in [6], in [7], in assay [8], in assay [10], in [15] and in [20] was inactive. Also, the max response in assay [9] was -14.5% and -12.1%; in assay [19], -5.5% (inactive) and 2.15% (inactive). The activity change % (negative = inhibition) in assay [11] was 8.79% (inactive).
